Laboratory results from PubChem BioAssay (NCI).
About 83,000 compounds went through this panel and 20% of them were active in at least one assay; those are over-represented in the sample as a whole.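 Percent growth is the endpoint: 0 to 100 indicates growth inhibition (40 means 60% inhibition), 0 means no net growth, and negative values indicate cell death.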 Calls of active or inactive are those of the source.

tested on: OVCAR-5 ovarian; assay: NCI-60 one-dose screen, 48 h (100 = growth as untreated, 0 = no growth, -100 = all killed); conditions: 10 µM unless noted
Procedure: Growth inhibition of the OVCAR-5 human tumor cell line is measured as a screen for anti-cancer activity. Cells are grown in 96 well plates and exposed to the test compound for 48 hours. Compounds are tested at a single concentration, which is 10^-5 M for most compounds. The reported endpoint is percent growth (GI% or GIPRCNT), where numbers from 0 - 100% represent growth inhibition, and numbers from -100% - 0 represent cell death. For example, a value of 40 represents 60% growth inhibition. A value of 0 means no net growth occurred over the course of the experiment. A value of -40 indicates 40% of cells at the beginning of the experiment died by the end of the experiment. A value of -100 means all cells are dead at the end of the experiment.
NCI-60 Human Tumor Cell Lines Screen was performed using the standard one-dose NCI protocol, which is described in more detail at https://dtp.cancer.gov/discovery_development/nci-60/default.htm.
Compounds with GIPRCNT values below 10 were considered active. Activity score was based on GIPRCNT using the following formula: […]
Score is 0 for GIPRCNT values of 100 or above, 50 for GIPRCNT values of 0, and 100 for GIPRCNT values of -100.

**Q.** How did the growth turn out when `COc1ccc(-c2ccc(-c3ccc(C(=N)N)nc3)s2)cc1Cl` was run?
**A.** -37.6% (active)

**Q.** `C#COc1cccc(Nc2ncnc3cc(NC(=O)[C@@H](C)Cl)ccc23)c1` was tested. Which growth did it give?
**A.** 25% [6.25 µM] (inactive)

**Q.** With `C=C1C(=O)O[C@H]2[C@H]1CC/C(COC(=O)CSCSCC(=O)OC/C1=C/CC[C@@]3(C)O[C@H]3[C@H]3OC(=O)C(=C)[C@@H]3CC1)=C\CC[C@@]1(C)O[C@@H]21` as the compound, how does the growth read?
**A.** 30.1% (inactive)

**Q.** For `CCCCCN(CCCCC)CC(O)c1cc(C)c2ccc3cc(C(C)C)ccc3c2c1` (stereo not given), which growth is on record?
**A.** -28.2% (active)

**Q.** `CCOC(=O)c1nn(CC(O)c2ccccc2)c(NC(=O)Nc2cccc(F)c2)c1C` (stereo not given) was tested. Which growth did it give?
**A.** 107% (inactive)

**Q.** How did the growth turn out when `CN1CCN(CCOc2ccc(-c3cnc4c(-c5ccc(F)cc5)cnn4c3)cc2)CC1` was run?
**A.** 83.4% (inactive)

**Q.** How did the growth turn out when `COc1ccc2c(c1)CCc1[nH]nc(-c3cc(OC)c(OC)c(OC)c3)c1-2` was run?
**A.** 56% (inactive)

**Q.** How did the growth turn out when `Oc1ccc(/C=C/c2ccc(O)cc2)cc1` was run?
**A.** 135% (inactive)

**Q.** With `C=C(C)[C@@H]1CC[C@]2(C(=O)N3CCN(C)CC3)CC[C@]3(C)[C@H](CC[C@@H]4[C@@]5(C)CC[C@H](OC(=O)c6ccccc6C(=O)O)C(C)(C)[C@@H]5CC[C@]43C)[C@@H]12` as the compound, how does the growth read?
**A.** 104% (inactive)

**Q.** With `CC(=O)c1ccc(Nc2nccc(-c3ccc4ccccc4c3)n2)cc1` as the compound, how does the growth read?
**A.** 99.8% (inactive)

**Q.** `O=C(NNC(=O)c1nc2cc(F)ccc2n2cccc12)c1cnccn1` was tested. Which growth did it give?
**A.** 68.3% (inactive)

**Q.** For `CCCC(CC)(C(=O)Nc1ccc2nc(C)cc(N)c2c1)C(=O)Nc1ccc2nc(C)cc(N)c2c1`, which growth is on record?
**A.** 85.1% (inactive)

**Q.** Which growth does the source give for `COc1ccc(/C=C/C(c2cc(OC)c(OC)c(OC)c2)n2ccnc2)cc1O` (stereo not given) here?
**A.** 103% (inactive)

**Q.** How did the growth turn out when `CNCc1cccc2c1OCCOCCOCCNS(=O)(=O)c1ccc(cc1)-c1cnc(N)c(n1)C(=O)N2` was run?
**A.** 56.3% (inactive)

**Q.** For `COc1cccc(Nc2ncnc3cc(NC(=O)CCl)ccc23)c1`, which growth is on record?
**A.** -82.2% (active)

**Q.** For `CC(=O)OC[C@]12CC[C@@H]([C@@H](C)c3nnc(-c4ccncc4)o3)[C@@H]1[C@H]1CC[C@@H]3[C@@]4(C)CC[C@H](OC(C)=O)C(C)(C)[C@@H]4CC[C@@]3(C)[C@]1(C)CC2`, which growth is on record?
**A.** 109% (inactive)

**Q.** For `COc1ccc(/C(C)=C(/c2ccc(OCCCN(C)C)cc2)c2ccc(OC(=O)c3ccccc3)cc2)cc1`, which growth is on record?
**A.** 88.1% (inactive)

**Q.** How did the growth turn out when `CCOC(=O)C1=C(C)C(Cl)=N/C1=C\c1[nH]c(Cl)c(C)c1C(=O)OCC` was run?
**A.** 124% (inactive)

**Q.** With `COc1ccc(/C=C2\CN(C(=O)C(Cl)Cl)C/C(=C\c3ccc(OC)cc3)C2=O)cc1` as the compound, how does the growth read?
**A.** 9.63% (active)

**Q.** With `CS(=O)(=O)c1ccc(NC(=O)c2ccccc2)nc1` as the compound, how does the growth read?
**A.** 108% (inactive)

**Q.** For `CS(=O)(=O)Nc1cc(-c2ccc3ncc(C#N)c(Nc4ccc(F)c(Cl)c4)c3c2)cnc1Cl`, which growth is on record?
**A.** 6.33% (active)

**Q.** How did the growth turn out when `Cc1ccc2nc(/C(C#N)=C(/CCCO)NC(Cc3ccccc3)C(=O)OCc3ccccc3)[nH]c(=O)c2c1` (stereo not given) was run?
**A.** 89.2% (inactive)

**Q.** With `CCN(CC)c1ccc(CNc2cc(C)nc3ccccc23)cc1` as the compound, how does the growth read?
**A.** 73.2% (inactive)

**Q.** `COc1ccc(-c2nn(-c3ccccc3)cc2/C=C/C(=O)NNC(=O)Nc2ccc(C)cc2)cc1` was tested. Which growth did it give?
**A.** 103% (inactive)

**Q.** How did the growth turn out when `COc1ccccc1C(=O)Nc1cccc(NC(=O)c2ccoc2C)c1` was run?
**A.** 85.3% (inactive)

**Q.** With `CO[C@H](C(=O)[C@@H](O)[C@@H](C)O)[C@@H]1Cc2cc3cc(O[C@H]4C[C@@H](O[C@H]5C[C@@H](O)[C@H](O)C(C)O5)[C@H](O)C(C)(O)O4)cc(O)c3c(O)c2C(=O)[C@H]1O[C@H]1C[C@@H](O[C@H]2C[C@@H](O[C@H]3C[C@@H](OC)[C@H](O)C(C)O3)[C@@H](O)C(C)O2)[C@H](O)C(C)O1` (stereo not given in full) as the compound, how does the growth read?
**A.** 21% (inactive)

**Q.** For `CCOC(=O)CC1CSC(Nc2ccccc2)=N1` (stereo not given), which growth is on record?
**A.** 104% (inactive)

**Q.** For `O=C1NC(=O)/C(=C/c2c(-c3ccccc3)nc3sc(COc4ccccc4)nn23)S1`, which growth is on record?
**A.** 115% (inactive)

**Q.** How did the growth turn out when `COc1ccc2[nH]cc(-c3nc(-c4c[nH]c5c(Cl)nccc45)cs3)c2c1` was run?
**A.** 99.9% (inactive)

**Q.** Which growth does the source give for `CSC(SC)=C(C#N)c1nc2ccccc2s1` here?
**A.** 72.5% (inactive)

**Q.** `C=CC(=O)Nc1ccc(Nc2nccc(-c3ccc(N4CCCC4)c(C#N)c3)n2)cc1` was tested. Which growth did it give?
**A.** 73.4% (inactive)

**Q.** For `COc1ccc(-c2n[nH]c(=O)c3nc(NC(=S)Nc4ccc(Oc5ccccc5)cc4)sc23)cc1`, which growth is on record?
**A.** 104% (inactive)

**Q.** How did the growth turn out when `CC1=CCC(OC(=O)C(C)(C)CC(O)(C(C)O)C(O)C2(C)C=CC(Cc3ccc(C(C)C)cc3)(C(C)C)CC2)(C(C)C)CC1` (stereo not given) was run?
**A.** 94.9% (inactive)

**Q.** How did the growth turn out when `COc1cccc(C(=O)NNc2nc(Cl)nc(Cl)n2)c1` was run?
**A.** 101% (inactive)

**Q.** For `CC1(C)N=C(N)N=C(N)N1c1cccc(CCc2ccccc2)c1`, which growth is on record?
**A.** 49.2% (inactive)

**Q.** How did the growth turn out when `CC(=O)OC(c1ccccc1)C1CCOC1=O` (stereo not given) was run?
**A.** 86.8% (inactive)

**Q.** Which growth does the source give for `Nc1[nH]c(=S)nc2oc(-c3ccccc3)c(-c3ccccc3)c12` here?
**A.** 98.2% (inactive)

**Q.** For `CN1CCN(C(=S)SCCCCOc2cc(=O)oc3ccccc23)CC1`, which growth is on record?
**A.** 101% (inactive)

**Q.** With `Cc1ccc(-c2csc(N(C(=O)N3CCN(c4cc5c(cc4F)c(=O)c(C(=O)O)cn5C4CC4)CC3)c3ccccc3)n2)cc1` as the compound, how does the growth read?
**A.** 13.2% (inactive)

**Q.** With `O=C(O)c1ccc(-c2ccc(/C=N/Nc3nc(Nc4ccccc4)nc(N4CCCCC4)n3)o2)cc1` as the compound, how does the growth read?
**A.** 94.9% (inactive)
